# Several values for one entry are separate records, joined by “and”; a condition that tells them apart may be missing. Identical values can stand only once. Counter-ions that a name gives are not always drawn. Screen size: about 5,800 compounds; about 620 (11%) showed activity. The entries come from a sample that favours actives as a whole. Unmarked numbers belong to inactive results.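 How the source made its calls: active = score above a cut-off or among the top three wells of a plate; in these data no inactive exceeds 0.85.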
# System: primary human hepatic stellate cells (donor 1)
# Assay: scaled lipid accumulation score (0 = DMSO-like, 1 = nortriptyline-like); higher = stronger HSC inactivation (lipid re-accumulation), active = hit call of the paper
# Conditions: 48 h
# [1] = library stock concentration: 10 mM
# [2] = library stock concentration: 1 mM
# [3] = library stock concentration: 3.33 mM
# [4] = library stock concentration: 2 mM
# [5] = library stock concentration: 80 uM
# [6] = library stock concentration: 400 uM
compound,measurement,setting,value
COCCOc1cc2nc[nH]c(=O)c2cc1OCCOC,scaled lipid accumulation score,[1],0.018
CCCCC[C@H](O)/C=C/[C@H]1C=CC(=O)[C@@H]1CCCCCCC(=O)O [Prostaglandin A1],scaled lipid accumulation score,[2],0.022 and 0.047
Nc1nc2c([nH]c(=O)n2[C@H]2C[C@H](O)[C@@H](CO)O2)c(=O)[nH]1 [8-hydroxy-2'-deoxy Guanosine],scaled lipid accumulation score,[2],≤ 0
C[C@@H]1CC(=O)NN=C1c1ccc(NN=C(C#N)C#N)cc1 [Levosimendan],scaled lipid accumulation score,[3],≤ 0
same,scaled lipid accumulation score,[1],≤ 0
C[C@@H]1CC(=O)NN=C1c1ccc(NN=C(C#N)C#N)cc1,scaled lipid accumulation score,[1],0.073
Cc1ccccc1/C=C/C1=NCCN1 [Metrazoline oxalate],scaled lipid accumulation score,[1],0.381
"CCCCCC(=O)/C=C/C=C\CCCCCCCC(=O)O [13-Keto-octadeca-9Z,11E-dienoic acid]",scaled lipid accumulation score,library stock concentration: 100 uM,0.012
"O=Cc1c2[nH]c3ccccc3c2cc2[nH]c3ccccc3c12 [6-Formylindolo [3,2-B] carbazole]",scaled lipid accumulation score,[2],≤ -0.02
NC(C(=O)O)c1ccc(C(=O)O)c(C(=O)O)c1 (configuration not stated),scaled lipid accumulation score,[1],≤ -0.006
CN(C)c1cc2c(Nc3ccc4c(cnn4Cc4ccccc4)c3)ncnc2cn1,scaled lipid accumulation score,[1],0.524
Cc1c(NC(=O)OC[C@@H]2COCCN2)cn2ncnc(Nc3ccc4c(cnn4Cc4cccc(F)c4)c3)c12.Cl,scaled lipid accumulation score,[3],1.15 (active)
same,scaled lipid accumulation score,[1],1.2 (active)
Cc1nc2ccc(NC(=O)Nc3ccnc4cccnc34)cc2o1,scaled lipid accumulation score,[1],≤ -0.006
CC(=O)[C@]1(O)Cc2c(O)c3c(c(O)c2[C@@H](O[C@H]2C[C@H](N)[C@H](O)[C@H](C)O2)C1)C(=O)c1ccccc1C3=O,scaled lipid accumulation score,[1],0.372
CC(=O)[C@]1(O)Cc2c(O)c3c(c(O)c2[C@@H](O[C@H]2C[C@H](N)[C@H](O)[C@H](C)O2)C1)C(=O)c1ccccc1C3=O [Idarubicin HCl],scaled lipid accumulation score,[3],0.288
same,scaled lipid accumulation score,[1],0.179
CC(=O)[C@]1(O)Cc2c(O)c3c(c(O)c2[C@@H](O[C@H]2C[C@H](N)[C@H](O)[C@H](C)O2)C1)C(=O)c1ccccc1C3=O [Idarubicin],scaled lipid accumulation score,library stock concentration: 4 mM,0.387
same,scaled lipid accumulation score,[1],≤ -0.07
COc1cc(N)c(Cl)cc1C(=O)CCC1CCN(CCNS(C)(=O)=O)CC1,scaled lipid accumulation score,[1],≤ 0
CCCCN1CCC(CCC(=O)c2cc(Cl)c(N)cc2OC)CC1,scaled lipid accumulation score,[1],0.511
COc1cc(COc2cc(N)c(Cl)cc2C(=O)CCC2CCN(CCNS(C)(=O)=O)CC2)cc(OC)c1.Cl,scaled lipid accumulation score,[1],1.06 (active)
CC(C)(Cc1ccc2ccccc2c1)NC[C@@H](O)COc1cccc(Cl)c1C#N,scaled lipid accumulation score,[3],0.524
same,scaled lipid accumulation score,[1],0.023
CC(C)Oc1ccc(Cc2ccc(NC3=NCCN3)cc2)cc1,scaled lipid accumulation score,[2],0.221
CN(C)CC=CC(=O)Nc1cc2c(Nc3ccc(F)c(Cl)c3)ncnc2cc1OC1CCOC1 (configuration not stated),scaled lipid accumulation score,[4],0.855 (active)
CN(C)C/C=C/C(=O)Nc1cc2c(Nc3ccc(F)c(Cl)c3)ncnc2cc1O[C@H]1CCOC1,scaled lipid accumulation score,[5],0.425
same,scaled lipid accumulation score,[6],0.614
same,scaled lipid accumulation score,[1],0.544
"CN(C)C/C=C/C(=O)Nc1cc2c(Nc3ccc(F)c(Cl)c3)ncnc2cc1O[C@H]1CCOC1 [Afatinib  (TOVOK,  BIBW-2992) (2 mM)]",scaled lipid accumulation score,[4],1.29 (active)
CN(C)C/C=C/C(=O)Nc1cc2c(Nc3ccc(F)c(Cl)c3)ncnc2cc1O[C@H]1CCOC1 [Afatinib (BIBW2992)],scaled lipid accumulation score,[1],0.323
"CN(C)C/C=C/C(=O)Nc1cc2c(Nc3ccc(F)c(Cl)c3)ncnc2cc1O[C@H]1CCOC1 [Afatinib  (TOVOK,  BIBW-2992) (10 mM)]",scaled lipid accumulation score,[1],0.256
CN(C)CC=CC(=O)Nc1cc2c(Nc3ccc(F)c(Cl)c3)ncnc2cc1O[C@H]1CCOC1 [Afatinib (BIBW2992)],scaled lipid accumulation score,[3],1.12 (active)
"CN(C)C/C=C/C(=O)Nc1cc2c(Nc3ccc(F)c(Cl)c3)ncnc2cc1O[C@H]1CCOC1 [Afatinib  (TOVOK,  BIBW-2992) (0.4 mM)]",scaled lipid accumulation score,[6],0.318
Cc1cc(/C(=C/Nc2ccc(Cl)cc2)C(=O)Nc2ccc(Cl)cc2)on1,scaled lipid accumulation score,[1],0.332
"CCCCCC#CCC#CCCCCCCCC(=O)O [9,12-Octadecadiynoic Acid]",scaled lipid accumulation score,[2],0.001
Cc1c(C)c2c(c(C)c1O)CCC(C)(CCCC(C)CCCC(C)CCCC(C)C)O2 (stereo not drawn) [Alpha-tochopherol],scaled lipid accumulation score,[1],≤ 0
COc1cc(C[C@H]2C(=O)OC[C@@H]2Cc2ccc(OC)c(OC)c2)ccc1O [Arctigenin],scaled lipid accumulation score,[1],≤ -0.006
C/C(=N\NC(=O)C1C(=O)NCC1c1ccccc1)c1cccc(Br)c1 (configuration not stated),scaled lipid accumulation score,[1],≤ -0.001
CCOC(=O)C1=C(N)Oc2ccc(Br)cc2C1C(C#N)C(=O)OCC (configuration not stated),scaled lipid accumulation score,[3],0.391
same,scaled lipid accumulation score,[1],0.006
CCOC(=O)C1=C(N)Oc2ccc(Br)cc2[C@H]1[C@H](C#N)C(=O)OCC,scaled lipid accumulation score,[1],1.15 (active)
CCCCCCCCCCCCCCCC(=O)OCC(O)C1OC(=O)C(O)=C1O [L-Ascorbyl 6-palmitate],scaled lipid accumulation score,[3],0.009
same,scaled lipid accumulation score,[1],≤ 0
CC1(CN2CCC(n3c(=O)[nH]c4ccccc43)CC2)OCc2ccccc2-n2cccc21 (configuration not stated),scaled lipid accumulation score,[1],0.057
O=C(Nc1cc(Cl)cc2c1[nH]c1cnccc12)c1cccnc1 [IKK Inhibitor X],scaled lipid accumulation score,[3],≤ 0
COc1cc2ncnc(Nc3ccc(NC(=O)c4ccccc4)cc3)c2cc1OC [Aurora Kinase Inhibitor II],scaled lipid accumulation score,[3],≤ 0
C#Cc1cccc(Nc2ncnc3cc(OCCOC)c(OCCOC)cc23)c1 [Erlotinib],scaled lipid accumulation score,library stock concentration: 5.1 mM,≤ -0.006
C#Cc1cccc(Nc2ncnc3cc(OCCOC)c(OCCOC)cc23)c1,scaled lipid accumulation score,[5],≤ -0.009
same,scaled lipid accumulation score,[6],≤ -0.009 and ≤ -0.005
same,scaled lipid accumulation score,[4],≤ -0.009 and ≤ -0.005
same,scaled lipid accumulation score,[1],0.052 and 0.04
COc1cc2c(Nc3ccc(NC(=O)c4ccccc4)cc3)ncnc2cc1OCCCN1CCOCC1 [listing 1 of 4 here],scaled lipid accumulation score,[3],1.06 (active)
same,scaled lipid accumulation score,[1],1.11 (active)
COc1cc2c(N3CCN(C(=O)Nc4ccc(OC(C)C)cc4)CC3)ncnc2cc1OCCCN1CCCCC1 [Tandutinib (MLN518)],scaled lipid accumulation score,[3],0.295
same,scaled lipid accumulation score,[1],0.406
COc1cc2c(Nc3ccc(NC(=O)c4ccccc4)cc3)ncnc2cc1OCCCN1CCOCC1 [listing 2 of 4 here],scaled lipid accumulation score,[1],1.14 (active)
COc1cc2c(Nc3ccc(NC(=O)c4ccccc4)cc3)ncnc2cc1OCCCN1CCOCC1 [listing 3 of 4 here],scaled lipid accumulation score,[5],≤ -0.001
same,scaled lipid accumulation score,[6],≤ -0.009
same,scaled lipid accumulation score,[4],0.256
COc1cc2c(N3CCN(C(=O)Nc4ccc(OC(C)C)cc4)CC3)ncnc2cc1OCCCN1CCCCC1 [listing 1 of 2 here],scaled lipid accumulation score,[6],0.045
same,scaled lipid accumulation score,[4],0.538
same,scaled lipid accumulation score,[1],0.65
C#Cc1cccc(Nc2ncnc3cc(OC)c(OCCCCCCC(=O)NO)cc23)c1,scaled lipid accumulation score,[3],0.652
same,scaled lipid accumulation score,[1],0.306
COc1cc2c(N3CCN(C(=O)Nc4ccc(OC(C)C)cc4)CC3)ncnc2cc1OCCCN1CCCCC1 [listing 2 of 2 here],scaled lipid accumulation score,[1],1.24 (active)
COc1cc2ncnc(N3CCN(C(=O)Nc4ccc(Oc5ccccc5)cc4)CC3)c2cc1OC,scaled lipid accumulation score,[5],≤ -0.001
same,scaled lipid accumulation score,[6],≤ -0.001
same,scaled lipid accumulation score,[4],≤ -0.001
same,scaled lipid accumulation score,[1],≤ -0.001
COc1cc2ncnc(N3CCN(C(=O)Nc4ccc(Oc5ccccc5)cc4)CC3)c2cc1OC [PDGF Receptor Tyrosine Kinase Inhibitor III],scaled lipid accumulation score,[3],≤ 0
C#Cc1cccc(Nc2ncnc3cc(OCCOC)c(OCCOC)cc23)c1 [Erlotinib HCl (OSI-744)],scaled lipid accumulation score,[3],≤ 0
same,scaled lipid accumulation score,[1],≤ 0
COc1cc2c(Nc3ccc(NC(=O)c4ccccc4)cc3)ncnc2cc1OCCCN1CCOCC1 [listing 4 of 4 here],scaled lipid accumulation score,[1],1.03 (active)
C[C@]12C=CC(=O)N[C@@H]1CC[C@@H]1[C@@H]2CC[C@]2(C)[C@@H](C(=O)Nc3cc(C(F)(F)F)ccc3C(F)(F)F)CC[C@@H]12 [Dutasteride],scaled lipid accumulation score,[3],≤ 0
same,scaled lipid accumulation score,[1],0.409
Cc1cc(Nc2nc(-c3ccccc3)nc3ccccc23)n[nH]1 [GSK-3 Inhibitor XIII],scaled lipid accumulation score,[3],≤ 0
CCCCCC=CCC=CCCCCCCCC(=O)OC(COC(=O)CCCCCCCCCCCCCCC)COP(=O)(O)OCCN (configuration not stated) [1-Palmitoyl-2-linoleoyl PE],scaled lipid accumulation score,[2],0.006
CCCCC/C=C\C/C=C\C/C=C\CCCCCCC(=O)OCC [Dihomo-.gamma.-Linolenic Acid ethyl ester],scaled lipid accumulation score,[2],0.019
COc1ccc2cc(CC(=O)O)ccc2c1 [6-methoxy Naphthalene Acetic Acid],scaled lipid accumulation score,[2],0.002
CC#CCC(C)[C@@H](O)/C=C/[C@@H]1[C@H]2C/C(=C/CCCC(=O)O)C[C@H]2C[C@H]1O (stereo partly drawn) [15(R)-Iloprost],scaled lipid accumulation score,[2],≤ 0
CC(C)(C(=O)NCC(F)(F)C(F)(F)F)C(=O)N[C@@H]1C(=O)Nc2ccccc2-c2ccccc21,scaled lipid accumulation score,[3],≤ 0
same,scaled lipid accumulation score,[1],≤ 0
CC(=O)Nc1c(I)cc(I)c(C(=O)O)c1I [Acetriazoic acid],scaled lipid accumulation score,library stock concentration: 3.6 mM,0.001
same,scaled lipid accumulation score,[1],≤ -0.027
CSc1nc(-c2ccnc(NC(C)c3ccccc3)c2)c(-c2ccc(F)cc2)[nH]1 (configuration not stated) [p38 MAP Kinase Inhibitor III],scaled lipid accumulation score,[3],≤ 0
CCCCCCCCCCCCCCCC(=O)OC(CC(=O)O)C[N+](C)(C)C (racemic) [Palmitoyl-DL-Carnitine chloride],scaled lipid accumulation score,[1],0.446

# From the supplement of paper PMC9135407
